High-throughput results (PubChem BioAssay)
Sm TGR inh = blocks Schistosoma mansoni thioredoxin glutathione reductase; actives 3% (n = 360,000); Potency, µM (doses to about 114 µM), inactives show at the top dose activity change, negative = inhibition, hits mostly inhibitors; AID 485364; Q962Y6; purified TGR, DTNB reduction, TNB absorbance 405 nm; further: potency means the concentration at half of the fitted maximal effect; nearly all actives have a fitted effect of over 60% in size
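Kinetic colorimetric format: TGR-catalysed, NADPH-driven DTNB reduction monitored via TNB absorbance. Enzyme dispensed at 20 nM; compound exposure 15 min at room temperature before reaction start.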
Pf growth 48h = inhibits P. falciparum growth in the first generation, 48 h | P. falciparum luciferase growth in erythrocytes, 48 h | Potency, µM (series often up to 28.7 µM), inactives show at the top dose activity change, negative = inhibition, usual class: inhibitors | actives 5.9% (n = 310,000); further: potency means the concentration at half of the fitted maximal effect
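Cell-based growth assay: transgenic P. falciparum expressing firefly luciferase, cultured in red cells within RPMI 1640 containing 0.5% w/v Albumax, 24 mM bicarbonate and gentamycin. A drop in luciferase activity indicates inhibition.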
HCMV antiviral = human cytomegalovirus inhibition; actives 4.5% (n = 410,000); AID 1259415; activity change, negative = inhibition, % at 57.5 µM; HFF cells, HCMV-luciferase reporter, 72 h; stronger effect = lower value; in the data active means activity change below about -60%; inconclusive means no clear call, values can overlap the other calls; inactive means above about -39%
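Inhibition of viral replication was scored as loss of reporter luminescence in HFFs infected with HCMV-luciferase (MOI 1 PFU/cell) for 72 h; compounds tested at 2 doses, normalized to buffer and Salinomycin controls.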
Pf growth 96h = P. falciparum growth inhibition at 96 hour, primary screen for plastid delayed-death inhibitors | P. falciparum luciferase reporter growth, 96 h | Potency, µM (top dose mostly 28.7 µM), for the others: at the top dose activity change, negative = inhibition, usual class: inhibitors | actives 6.9% (n = 320,000) | AID 504834; further: potency means the concentration at half of the fitted maximal effect
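Erythrocytes infected with luciferase-expressing P. falciparum were dispensed at 2% hematocrit and 0.05% parasitemia (final), then incubated with compounds 96 hours at 37 C in 5% CO2. Luminescence after detection reagent addition reported growth.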
Giardia FBPA inh = Giardia lamblia aldolase inhibition. A8B2U2. purified Giardia FBPA. Potency, µM (titrated, usually from 59.6 µM), inactives show at the highest dose activity, negative = inhibition, actives largely listed as inhibitors. actives 0.71% (n = 290,000); further: potency means the concentration at half of the fitted maximal effect; nearly all actives have a fitted effect of over 55% in size
Target sequence (A8B2U2 whole entry, looked up): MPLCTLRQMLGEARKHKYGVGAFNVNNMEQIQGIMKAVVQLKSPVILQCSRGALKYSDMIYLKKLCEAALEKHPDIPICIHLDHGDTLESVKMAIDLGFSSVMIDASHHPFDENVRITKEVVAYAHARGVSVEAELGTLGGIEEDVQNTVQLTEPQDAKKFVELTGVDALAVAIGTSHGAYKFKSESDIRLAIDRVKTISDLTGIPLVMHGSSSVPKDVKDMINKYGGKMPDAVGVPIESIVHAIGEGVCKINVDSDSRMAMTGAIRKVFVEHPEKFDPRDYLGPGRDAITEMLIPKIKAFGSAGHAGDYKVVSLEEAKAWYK
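Giardia FBPA (40 nM reagent) was preincubated 10 min at RT with compound (up to 57.5 uM final), then substrate plus GAPDH/TPI/NAD/arsenate coupling system with diaphorase/resazurin was added; resorufin fluorescence (525/598 nm) was read after 20 min.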
* hit, by the source's call; i = inactive; ? = inconclusive; nt = not tested or not shown; [ ] = another dose, or the depositor's remark. Shown are actives, neighbours in structure and some others; about 14% of the full set was active somewhere. Unless noted, the call rests on the fitted dose curve; in most records, active means well fitted curve in the direction sought with a large enough effect; inconclusive means small, poorly fitted or top-dose-only effect, or another doubt; inactive means no such curve, though single readings can be large; an effect the other way counts as inactive or inconclusive. On the % scale 0 is the no-effect control and ±100 the full control effect.

SMILES	Sm TGR inh	Pf growth 48h	HCMV antiviral	Pf growth 96h	Giardia FBPA inh
O=[N+]([O-])c1ccccc1CN1CC=C(c2ccc(F)cc2)CC1	-2%	9%	-3	-26%	?
O=C(Nc1cccc2cccnc12)c1csc([C@@H]2O[C@H](CO)[C@H](O)[C@H](O)[C@H]2O)n1	nt	nt	-99*	nt	nt
CCC(=O)N1CCN(c2ccccc2NC(=O)c2ccc([N+](=O)[O-])o2)CC1	?	?	-65*	62%	-8%
F[Si-2](F)(F)(F)(F)F	nt	-16%	nt	-14%	nt
CCn1c(-c2ccccc2)c(C(=O)CCl)c2ccccc21	18µM*	0%	-100*	?	8%
CN(C)Cc1ccc(O)c(CCc2ccccc2)n1	?	5.2µM*	-2	7%	8%
CC1CCC2(CC1)NC(=O)N(CC(=O)Nc1cccc(S(=O)(=O)N3CCCC3)c1)C2=O (centres undefined)	-9%	?	?	-26%	nt
CCOC(=O)c1cnc2c(C)cc(C)cc2c1NCCCN1CCOCC1	-4%	?	-62*	4%	-6%
O=C(Cc1ccc(S(=O)(=O)N2CCOCC2)s1)Nc1ccccc1N1CCCC1	?	-21%	?	?	-13%
Cc1ccc(CCNC(=O)c2cn(C)c3ccc(S(=O)(=O)N4CCC(C)CC4)cc3c2=O)cc1	6%	nt	7	nt	nt
CCOC(=O)[C@@H]1[C@H]2COc3cc(OC)ccc3[C@@H]2N2C(=O)N(c3ccc(Cl)cc3)C(=O)[C@@]12C	-4%	?	31	?	-4%
CCN(CC)CCCNC1=C(Cl)C(=O)c2ccccc2C1=O	35µM*	?	-94*	?	18%
C=Cc1ccc(Cn2c(C(=O)O)c(CNCc3cc(OC)ccc3OC)c3ccc(C)cc32)cc1	3%	nt	-104*	nt	nt
CCn1nc(C(=O)Nc2ccc(S(=O)(=O)Nc3nccs3)cc2)c2ccccc2c1=O	-1%	?	47	nt	?
CN(c1ccccc1)c1ncnc2c1cnn2C	19%	nt	-15	nt	nt
C/C(=N\NC(=O)COc1cccc(Br)c1)c1ccc2c(c1)OCCO2	-1%	0%	1	56%	nt
CCC(C)Sc1cc(C)c(C#N)c2nc3ccccc3n12 (centres undefined)	-14%	8.3µM*	?	2.9µM*	15%
C[C@H](NC(=O)c1ccc(Cl)c(S(=O)(=O)N2CCOCC2)c1)c1nc2ccccc2[nH]1	1%	?	0	3.3µM*	nt
CC(=O)NC(c1ccco1)c1cc(F)c2cccnc2c1O (centres undefined)	?	4.1µM*	-67*	?	nt
Brc1ccc(-c2csc(N3CCC(c4ccccc4)C3)n2)cc1 (centres undefined)	15%	31%	-6	8.3µM*	1%
S=C(NCc1ccco1)N/N=C/c1cccnc1	-22%	13%	-68*	?	-9%
CCOC(=O)/C=C/C(=O)OCC(=O)Nc1ccc(Cl)cc1Cl	11µM*	-11%	44	6%	0%
Cc1ccc(S(=O)(=O)N(C)CC(=O)N2CCCCCC2)cc1	9%	-14%	21	?	6%
O=C(Nc1ccccc1)ON=C1CCCC1	-4%	8.3µM*	25	?	1%
O=C1NN=C(c2ccc(Cl)cc2)CC1c1cccc(Br)c1 (centres undefined)	4%	4.1µM*	-6	12%	-5%
SMILES	Sm TGR inh	Pf growth 48h	HCMV antiviral	Pf growth 96h	Giardia FBPA inh
O=C(/C=C/c1ccc([N+](=O)[O-])s1)N1CCCCC1	20µM*	?	?	?	1%
Cc1ccc2cc(CCNC(=O)Cc3cccs3)c(=O)[nH]c2c1	-10%	15%	?	?	-1%
CN(C)c1ccc(C=C2C=Cc3ccccc32)cc1	nt	nt	2	nt	nt
C(=C\c1ccccc1)/CSc1nnc(-c2ccccn2)n1Cc1ccco1	35µM*	?	-13	nt	-14%
c1ccc(C2=Nn3c(nnc3-c3ccncc3)SC2)cc1	-29%	-5%	-73*	5%	8%
Cn1ncc(Oc2ccc([N+](=O)[O-])cc2)c(Cl)c1=O	2%	7%	-91*	-1%	1%
Cc1cc(-c2nn(-c3ccccc3F)cc2CN2CCCC(C(N)=O)C2)c(C)s1 (centres undefined)	-9%	?	-21	?	1%
COC(=O)N1CCC2(CCN(Cc3ccccc3)CC2)CC1	nt	nt	nt	nt	5%
C[C@]12CCC(=O)C=C1C=CC1C2CC[C@]2(C)C(=O)CCC12 (some centres undefined)	nt	nt	-70*	nt	nt
CCCCN(CCCNC(=O)C1CCN(C(=O)c2cc3sccc3n2C)CC1)Cc1ccccc1	14%	5.2µM*	?	42%	-10%
CCc1cccc(C)c1NC(=O)COC(=O)c1c2c(nc3ccccc13)/C(=C\c1cccs1)CCC2	-8%	13µM*	-28	10µM*	2%
Cc1cc(C)n(-c2cc(N3CCN(S(=O)(=O)c4ccc(Cl)cc4)CC3)ccc2[N+](=O)[O-])n1	1%	7.4µM*	?	8%	1%
O=c1c2ccccc2c(C=Nc2cccc(S(=O)(=O)NCc3ccco3)c2)c(O)n1-c1ccc(Cl)cn1	-14%	15µM*	-29	?	1%
O=C(Nc1ccccc1C(=O)O)c1cccc(NC(=O)c2ccccc2Cl)c1	0%	15%	5	10µM*	-6%
Cc1ccc(NC(=O)[C@H](Cc2c[nH]c3ccccc23)NC(=O)[C@@H]2Cc3ccccc3CN2)c(C)c1	4%	?	nt	?	-24%
CC(SC1=NCCN1S(=O)(=O)c1ccc(F)cc1)c1ccccc1 (centres undefined)	?	?	-26	12µM*	nt
CCOc1ccc(C=NN2CCCCCC2)cc1OCC	nt	nt	10	nt	nt
Cn1c(SCC(=O)N/N=C/c2cc([N+](=O)[O-])ccc2O)nnc1-c1ccccc1	1%	?	-10	?	21%
COc1ccccc1N1CCN(C(=O)c2cc3cc(F)ccc3[nH]2)CC1	-5%	?	72	?	3%
Cc1ccc(/C=C2/SC(=S)N(CCCC(=O)Nc3ccc(O)cc3)C2=O)cc1	9%	?	-100*	3%	-4%
CC(C)C[C@@H](CN1CCC[C@@H]1CN1C(=S)NC[C@@H]1Cc1ccc(O)cc1)N1C[C@H](Cc2ccc(O)cc2)N(CC2CCCCC2)C1=S	nt	nt	-100*	nt	nt
Cc1cc2nc(-c3ccccc3)c(-c3c(F)cc(F)cc3F)nc2cc1C	nt	nt	-14	nt	nt
